Measurements published in PubChem BioAssay AID651602 (The Scripps Research Institute Molecular Screening Center, 2012).
The whole screen tested about 360,000 compounds, of which about 950 (0.26%) were called active. This is one part of a sample in which actives are shown more often than they occur. Rule as the data show it: active = inhibition above about 11%; inactive = the rest.

Experiment: reduced absorbance of E. coli cultures with phage – HTS, RecBCD inhibitor project, primary screen (AID 651602)
Settings: growth absorbance, at 11.9 µM, active compounds read high

inhibition, active:
Oc1cccc(/C=N/Nc2ccc(Cl)nn2)c1O 13.1%
O=C1CCC(=O)N(O)CCCCCNC(=O)CCC(=O)N(O)CCCCCNC(=O)CCC(=O)N(O)CCCCCN1 23.5%
NC1=NC(=O)C(Cc2cccc(Cl)c2Cl)S1 (stereo unspecified) 14.8%
O=c1ccc2c(-c3ccccc3S(=O)(=O)O)c3ccc(O)c(O)c3oc-2c1O 12.7%
Cc1ccc(/C=N/NC(=O)C2=NNC(c3ccccc3)(c3ccccc3)C2)c(O)c1 16.3%
NC(=S)NN=Cc1ccc(OC(=O)COc2cc(Cl)c(Cl)cc2Cl)cn1 11.6%
CCNC(=S)N(CCc1c(C)[nH]c2ccc(C)cc12)Cc1ccco1 13.2%
S=C(NCC1COc2ccccc2O1)Nc1ccc(Br)cc1 (stereo unspecified) 11.1%
C=CCNC(=O)CSc1nc2sc(C)c(C)c2c(=O)[nH]1 97.6%

inhibition, inactive:
O=C(O)Cn1cnc2c(NCc3ccccc3)ncnc21 -1.71%
Cc1ccc(NC(=O)CCC(=O)N/N=C/c2ccco2)c(C)c1 0%
CCn1cc(S(=O)(=O)c2cccc(C)c2)c(=O)c2cc(F)c(N3CCN(C)CC3)cc21 0.96%
COc1cccc(-c2cnc(C(O)c3ccccc3OC)[nH]2)c1 (stereo unspecified) -1.64%
COc1cccc(CNC(=O)c2nnn(CC(=O)Nc3cc(Cl)ccc3C)c2N)c1 -1.55%
CC(=O)c1ccc(S(=O)(=O)NCC2CCN(C(=O)C(=O)c3cccs3)CC2)cc1 2.71%
CCCCCCCCN1C(=O)[C@@H](CC(=O)NCCCC)C[C@@]2(C(=O)OC)C1=C[C@H](C(C)(C)C)O[C@@H]2C 3.8%
Cc1ccc(NC(=O)N2c3ccccc3SC2c2ccco2)c(C)c1 (stereo unspecified) 5.53%
CC(C)[C@@H](C)/C=C/[C@@H](C)[C@H]1CC[C@@H]2[C@]1(C)CCC1[C@]23C=C[C@]2(C[C@@H](O)CC[C@]12C)N(c1ccc([N+](=O)[O-])cn1)O3 (stereo partly specified) -0.39%
O=S1(=O)c2c(cccc2N2CCCCC2)O[C@H](COCc2ccccc2)CN1C1CC1 1.52%
O=C(C(=O)N1CCC(CNC(=O)c2cccnc2Cl)CC1)c1cccs1 2.71%
C=CCn1c(SCC(=O)Nc2ccc(NC(C)=O)cc2)nc2sc(C)c(C)c2c1=O 5%
COC(=O)[C@]12C[C@H](CC(=O)NCc3ccc(C)o3)C(=O)N(CCC3=CCCCC3)C1=C[C@H](C(C)(C)C)O[C@@H]2C 1.32%
COC(=O)C1=C(C(=O)OC)C2C=C(C(C)C)C1C(=O)C2(C)O (stereo unspecified) 3.33%
COC(=O)[C@H](CC(C)C)NS(=O)(=O)c1c(F)cccc1F 4.61%
CCN(CC)S(=O)(=O)c1ccc(N2CCCC2)c(NC(=O)c2ccc([N+](=O)[O-])o2)c1 0.78%
Nc1ncnc2c1ncn2C1OC(CO)CC1O (stereo unspecified) 3.4%
CN(NS(=O)(=O)c1cccs1)c1ncc(C(F)(F)F)cc1Cl 1.24%
O=C(c1ccccn1)c1ncc(C(F)(F)F)cc1Cl 2.12%
COC(=O)C(C(=O)OC)c1ccccc1NS(=O)(=O)c1cccc2ccccc12 3.8%
O=C(NS(=O)(=O)c1cccs1)[C@H]1O[C@@H](n2ccc(=O)[nH]c2=O)[C@H](O)[C@@H]1O 3.33%
CC(C)(C)n1nc(C2CC2)c(Br)c1NC(=O)c1ccccc1F 3.69%
Cc1cc(Br)cn2c(Cc3ccccc3C(F)(F)F)c(-c3ccc(C#N)cc3)nc12 4.55%
CCCCCCCCN1C(=O)[C@@H](CC(=O)N2CCN(C(=O)OCC)CC2)C[C@@]2(C(=O)OC)C1=C[C@H](C1CCCC1)O[C@@H]2C 0.85%
CCOC(=O)N1CCN(C(=O)C[C@H]2C[C@@]3(C(=O)OC)C(=C[C@H](C4CCCC4)O[C@@H]3C)N(Cc3ccccc3)C2=O)CC1 -1.47%
NC(=O)c1ncn([C@@H]2O[C@H](C(=O)O)[C@@H](O)[C@H]2O)n1 0.63%
COc1ccccc1C(=O)N1O[C@]23C=C[C@]14C[C@@H](O)CC[C@]4(C)C2CC[C@]1(C)[C@@H]([C@H](C)/C=C/[C@H](C)C(C)C)CC[C@H]13 (stereo partly specified) 3.99%
COC(=O)C1=C(C)N(Cc2cccc(C(F)(F)F)c2)C(=NCc2cccc(C(F)(F)F)c2)NC1c1ccccc1C(F)(F)F (stereo unspecified) 9.37%
CCOC(=O)C1=C(C(=O)OCC)C2N(Cc3ccc(C#N)cc3)c3ccccc3[C@@]23C[C@@H](C(=O)OC)N(S(=O)(=O)c2ccc(F)cc2)C3=N1 (stereo partly specified) 2.71%
Cc1ccc(/C=N/NC(=O)C(NC(=O)c2ccccc2)c2n[nH]c(=O)c3ccccc23)cc1 (stereo unspecified) 1.99%
COC(=O)C1=C(C)NC(=S)NC1c1ccc(OC)cc1 (stereo unspecified) 3.49%
Nc1ccn([C@@H]2O[C@H](C(=O)N[C@H]3CCCCNC3=O)[C@@H](O)[C@H]2O)c(=O)n1 1.72%
